Reference: PubChem BioAssay (NCATS)
Records with an inconclusive call do not appear. Calls of active or inactive are those of the source. The call rests on the fitted dose curve; in most records, active means well fitted inhibition curve with a large enough effect; inconclusive means small, poorly fitted or top-dose-only effect; inactive means flat fitted curve, though single readings scatter.

Experiments:
[1] = system: CRL-7250; assay: Cytotoxic Profiling of Annotated Libraries Using Quantitative High-Throughput Screening (AID 1296008); conditions: Five cell lines viability, CellTiter-Glo ATP luminescence, 48-72 h; max response: active compounds read low; on max response: on the % scale 0 is the no-effect control and ±100 the full control effect
In short: (§1)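 Cells exposed to compounds for 48 or 72 hr at 37 degrees Celsius. Viability read as ATP-coupled luminescence with CellTiter-Glo after 10 min at room temperature.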

[2] = system: HEK293; assay: as above; conditions: Five cell lines viability, CellTiter-Glo ATP luminescence, 48-72 h; max response: active compounds read low
In short: as §1

[3] = system: HaCat; assay: as above; conditions: Five cell lines viability, CellTiter-Glo ATP luminescence, 48-72 h; max response: active compounds read low
In short: as §1

[4] = system: KB-3-1; assay: as above; conditions: Five cell lines viability, CellTiter-Glo ATP luminescence, 48-72 h; max response: active compounds read low
In short: as §1

[5] = system: NIH3T3; assay: as above; conditions: Five cell lines viability, CellTiter-Glo ATP luminescence, 48-72 h; max response: active compounds read low
In short: as §1

[6] = system: HACAT; assay: qHTS assay to identify novel small-molecules to repurpose for Merkel cell carcinoma treatment (AID 1296009); conditions: MCC and control cell lines, CellTiter-Glo viability, 72 h; at 44.8 µM (top of the series) unless noted
In short: (§2)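 Dose-response viability screen; 72 hr exposure at 37 degree celsius; CellTiter-Glo added, 10 min room temperature, luminescence read; RLUs scaled between no-cell and DMSO wells.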

[7] = system: HEK293T; assay: as above; conditions: MCC and control cell lines, CellTiter-Glo viability, 72 h; at 44.8 µM (top of the series) unless noted
In short: as §2

[8] = system: TAB113; assay: qHTS profiling for inhibitors of Plasmodium falciparum proliferation (AID 504749);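 further: 0% = DMSO vehicle and full inhibition = artemisinin control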; conditions: P. falciparum in erythrocytes, SYBR Green DNA, 72 h; series mostly up to 28.7 µM
In short: (§3)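 Each compound contacts P. falciparum-infected red blood cells for 72 h at 37 C; lysis buffer (Tris, EDTA, saponin, Triton X, SYBR Green I) is added and fluorescence measured next morning; values normalized to controls.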

[9] = system: TAB165; assay: as above; conditions: P. falciparum in erythrocytes, SYBR Green DNA, 72 h; series mostly up to 28.7 µM
In short: as §3

[10] = system: W2; assay: as above; conditions: P. falciparum in erythrocytes, SYBR Green DNA, 72 h; series mostly up to 28.7 µM
In short: as §3
Further: nearly all actives have a fitted effect of over 60% in size.

C/C(=C(\CCOP(=O)(O)O)SC(=O)c1ccccc1)N(C=O)Cc1cnc(C)nc1N
inactive: max response [1] -3.12% | outcome [2] | outcome [3] | max response [4] 9.44% | outcome [5] | outcome [6] inactive [at 4.96 µM] | outcome [7] inactive [at 4.96 µM]

CC(O)COc1ccccc1 (configuration not stated)
inactive: Potency [8] | Potency [9] | Potency [10] | max response [1] 2.21% | outcome [2] | outcome [3] | max response [4] 5.08% | max response [5] -1.73% | outcome [6] | outcome [7]

O=C(O)CC(O)C(=O)O (configuration not stated)
inactive: Potency [8] | Potency [9] | Potency [10] | max response [1] -10.5% | outcome [2] | outcome [3] | max response [4] 15.7% | max response [5] 4.82% | outcome [6] | outcome [7]

C[C@H]1O[C@H](O[C@H]2[C@H](O)[C@@H](O)[C@@H](O[C@H]3[C@H](O)[C@@H](O)[C@H](O)O[C@@H]3CO)O[C@@H]2CO)[C@H](O)[C@@H](O)[C@@H]1N[C@H]1C=C(CO)[C@@H](O)[C@H](O)[C@H]1O
inactive: outcome [1] | outcome [2] | outcome [3] | max response [4] -3.3% | outcome [5] | outcome [6] | outcome [7]

NS(=O)(=O)c1cc2c(cc1C(F)(F)F)NC(Cc1ccccc1)NS2(=O)=O (configuration not stated)
inactive: max response [1] -4.39% | outcome [2] | outcome [3] | max response [4] -0.539% | outcome [5] | outcome [6] | outcome [7]

OC[C@H]1O[C@@H](O[C@@H]2[C@@H](CO)O[C@](O)(CO)[C@H]2O)[C@H](O)[C@@H](O)[C@H]1O
inactive: max response [1] -1.41% | outcome [2] | outcome [3] | max response [4] -20% | max response [5] 4.19% | outcome [6] | outcome [7]

O=S(=O)(O)NC1CCCCC1
inactive: Potency [8] | Potency [9] | max response [1] -7.57% | outcome [2] | outcome [3] | max response [4] -17.7% | max response [5] 1.01% | outcome [6] | outcome [7]

O=C1O[C@H](CO)[C@@H](O)[C@H](O)[C@H]1O
inactive: outcome [1] | outcome [2] | outcome [3] | max response [4] 25.2% | max response [5] -2.57% | outcome [6] | outcome [7]

CN(N=O)C(=O)N[C@@H]1[C@@H](O)[C@H](O)[C@@H](CO)O[C@@H]1O
inactive: outcome [1] | outcome [2] | outcome [3] | max response [4] 28.6% | outcome [5] | outcome [6] | outcome [7]

Cc1ncc(COP(=O)(O)O)c(C=O)c1O
inactive: Potency [8] | Potency [9] | Potency [10] | max response [1] 2.82% | outcome [2] | outcome [3] | max response [4] -1.97% | max response [5] 3.84% | outcome [6] | outcome [7]

CCN(CC)CCOC(=O)C1(C2CCCCC2)CCCCC1
inactive: outcome [1] | max response [2] -0.793% | outcome [3] | max response [4] -11.2% | max response [5] 1.01% | outcome [6]

CCCCCCCCCCCCCCCCCCOCC(O)CO (configuration not stated)
inactive: Potency [8] | Potency [9] | Potency [10] | outcome [1] | outcome [2] | outcome [3] | max response [4] 4.03% | max response [5] 4.13% | outcome [6] | outcome [7]

O=C1c2c(O)cccc2Cc2cccc(O)c21
inactive: Potency [8] | Potency [9] | Potency [10] | max response [1] 0.516% | outcome [2] | outcome [3] | max response [4] -0.793% | max response [5] 4.73% | outcome [6] | outcome [7]

N[C@H]1C(O)O[C@H](CO)[C@@H](O)[C@@H]1O (some centres not stated)
inactive: max response [1] -7.05% | outcome [2] | outcome [3] | max response [4] 2.62% | max response [5] -13.4% | outcome [6] | outcome [7]

O=C(O)COc1nn(Cc2ccccc2)c2ccccc12
inactive: Potency [8] | Potency [9] | max response [1] -2.07% | outcome [2] | outcome [3] | max response [4] -3.25% | max response [5] 2.16% | outcome [6] | outcome [7]

O=C(O)[C@@H]1CSCN1
inactive: Potency [8] | Potency [9] | max response [1] -15.8% | outcome [2] | outcome [3] | max response [4] 0.966% | outcome [5] | outcome [6] | outcome [7]

COc1cc2[nH]c(=O)[nH]c(=O)c2cc1OC
inactive: Potency [8] | Potency [9] | Potency [10] | outcome [1] | outcome [2] | outcome [3] | max response [4] 35.7% | max response [5] 2.37% | outcome [6] | outcome [7]
